# Measured values reported in the supplement of paper PMC7366291.
# Where a name gives a salt, the structure may show the parent alone. ± gives the standard deviation of the averaged measurements.
# Test system: Danio rerio Tg(wt1b:EGFP) embryo, pronephros
# Test: glomerular width (mean of left and right), fold change vs DMSO control; higher = wider glomerulus
# Conditions: 25 µM; exposure: 24-48 hpf
# Method in brief: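 Features are reported as fold changes against the mean of same-day DMSO-treated embryos. Before that, values more than 2 SD away from the feature mean were excluded. The embryos, dechorionated Tg(wt1b:EGFP) zebrafish, had been exposed from 24 to 48 hpf at 28.5°C to 25 μM compound in 0.5% DMSO in HEPES-buffered E3 with 0.003% PTU, and distances and angles came from 16 manually set points on maximum projections of dorsal pronephros images in Fiji.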
row,Compound,glomerular width
1,N/C(=N\C(=O)c1nc(Cl)c(N)nc1N)NCc1ccccc1 [Benzamil hydrochloride],1.05 ± 0.019
2,CC(C)[C@H]1CC[C@H](C(=O)N[C@H](Cc2ccccc2)C(=O)O)CC1 [Nateglinide],1.04 ± 0.024
3,NC(CO)C(=O)NNCc1ccc(O)c(O)c1O (stereo not drawn) [Benserazide hydrochloride],1.01 ± 0.071
4,Cc1cc(/C=C/c2ccc3cc(N(C)C)ccc3[n+]2C)c(C)n1-c1ccccc1 [Pyrvinium pamoate],0.975 ± 0.021
5,Cc1cnc(C(=O)NCCc2ccc(S(=O)(=O)NC(=O)NC3CCCCC3)cc2)cn1 [Glipizide],1.056 ± 0.0043
6,C=C1c2c(Cl)ccc(O)c2C(=O)C2=C(O)[C@]3(O)C(=O)C(C(N)=O)=C(O)[C@@H](N(C)C)[C@@H]3[C@@H](O)[C@H]12.O=C(O)c1cc(S(=O)(=O)O)ccc1O [Meclocycline sulfosalicylate],1.09 ± 0.091
7,CN1CCC[C@@H]1CCO[C@](C)(c1ccccc1)c1ccc(Cl)cc1 [Clemastine fumarate],1.01 ± 0.058
8,CCCCN(CCCC)CCC(O)c1cc2c(Cl)cc(Cl)cc2c2cc(C(F)(F)F)ccc12 (stereo not drawn) [Halofantrine hydrochloride],0.655 ± 0.038
